Consider seven molecules from PubChem BioAssay (EPA / NIEHS).

Read-out in test [1]: Monocyte Chemoattractant Protein-1 (MCP1), CCL2 (gene 6347)
The experiment in a line: BSK_SAg_MCP1: BioMAP Diversity Plus: SAg Assay for Monocyte Chemoattractant Protein-1 (MCP1) Biomarker Activity (AID 2283090). Particulars: primary human HUVEC with PBMC; actives raise or lower the signal. The essentials: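 MCP-1 levels in the endothelial–PBMC SAg co-culture were quantified by ELISA at 24 h post-dosing; both increases and decreases versus DMSO scored. Cytotoxicity monitored by SRB total protein in parallel cultures.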

Read-out in test [2]: E-selectin (Homo sapiens) (UniProt P16581)
The experiment in a line: BSK_SAg_Eselectin: BioMAP Diversity Plus: SAg Assay for Eselectin Biomarker Activity (AID 2283091). Particulars: primary human HUVEC with PBMC; actives raise or lower the signal. The essentials: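 Primary human endothelial cells and peripheral blood mononuclear cells were co-cultured and exposed to chemical for 24 hours. E-selectin levels were then quantified by ELISA, with bidirectional curve fitting normalised to DMSO controls.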

Read-out in test [3]: Monokine induced gamma interferon (MIG), CXCL9 (gene 4283)
The experiment in a line: BSK_SAg_MIG: BioMAP Diversity Plus: SAg Assay for Monokine induced gamma interferon (MIG) Biomarker Activity (AID 2283092). Particulars: primary human HUVEC with PBMC; actives raise or lower the signal. The method, boiled down: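 ELISA readout of MIG/CXCL9; primary human umbilical vein endothelial cells co-cultured with peripheral blood mononuclear cells; 24 h post-dose; gain/loss fit vs DMSO baseline.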

Test [4] can be described thus: BSK_SAg_PBMCCytotoxicity: PBMC Cytotoxicity Assessment in the BioMAP Diversity Plus: SAg Assay (AID 2283093).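 Further: PBMC viability measured as Alamar Blue reduction fluorescence at 546/580 nm; fitted both ways against DMSO so a hit may be loss or gain of signal.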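 On AC50: PBMC superantigen activated with SEB plus TSST-1 one hour after compound addition.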 Particulars: primary human HUVEC with PBMC. The method, boiled down: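 HUVEC/PBMC co-culture; PBMC exposed to chemical 1 h before SEB and TSST-1 activation (20 ng/mL each), incubated 90 h, then Alamar Blue 6 h, fluorescence 546/580 nm. Bidirectional fit versus DMSO baseline.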

Read-out in test [5]: Interleukin-8 (IL8), CXCL8 (gene 3576)
The experiment in a line: BSK_SAg_IL8: BioMAP Diversity Plus: SAg Assay for Interleukin-8 (IL8) Biomarker Activity (AID 2283094). Particulars: primary human HUVEC with PBMC; actives raise or lower the signal. The essentials: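 Human umbilical vein endothelial cells co-cultured with PBMC, stimulated with superantigen; IL-8 measured by ELISA 24 h after chemical dosing. Bidirectional fitting versus DMSO; SRB staining in parallel cultures tracks cytotoxicity.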

A short description of test [6]: BSK_SAg_Proliferation: Cell Proliferation Assessment in the BioMAP Diversity Plus: SAg Assay (AID 2283095). Particulars: primary human HUVEC with PBMC. The method, boiled down:
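Human umbilical vein endothelial cells co-cultured with PBMC; sulforhodamine B total-protein staining (0.1% SRB after 10% TCA fixation, absorbance 560 nm) at 96 h in sub-confluent culture. Fitted bidirectionally against DMSO.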

The target in test [7] is Cytochrome P450 2C19 (Homo sapiens) (UniProt P33261). The experiment in a line: NVS_ADME_hCYP2C19: NovaScreen (NVS) CYP450-related Enzyme Activity (ADME) Assay for human CYP2C19 (AID 2283113; active means hit-call score of the fitted dose curve at least 0.9, where 1 is the maximum;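 on AC50: potency for inhibition seen as loss of fluorescent signal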). The essentials: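 Chemicals first screened in duplicate at 10 uM against recombinant human enzyme produced in insect cells; confirmed actives then run as concentration series. Fluorogenic substrate turnover read by fluorescence after 1 h, normalised to acetonitrile.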

The target of test [8] is human CYP2D6, CYP2D6 (gene 1565) (UniProt P10635). The test is described as follows: NVS_ADME_hCYP2D6: NovaScreen (NVS) CYP450-related Enzyme Activity (ADME) Assay for human CYP2D6 (AID 2283107; active means hit-call score of the fitted dose curve at least 0.9, where 1 is the maximum). The method, boiled down:
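Compounds were first tested in duplicate at 10 uM against recombinant enzyme produced in insect cells, with substrate turnover measured by fluorescence after 1 hour. Decreased signal, referenced to acetonitrile vehicle, was taken as reduced enzyme activity. Active chemicals went on to concentration-response testing.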

Test [9] addresses human CYP2C9, CYP2C9 (gene 1559) (UniProt P11712). The test is described as follows: NVS_ADME_hCYP2C9: NovaScreen (NVS) CYP450-related Enzyme Activity (ADME) Assay for human CYP2C9 (AID 2283108; active means hit-call score of the fitted dose curve at least 0.9, where 1 is the maximum). The method, boiled down:
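Recombinant human CYP2C9 expressed in SF9 cells, fluorogenic substrate, fluorescence read 0.75 h after dosing. Chemicals first run in duplicate at 10 uM, with actives followed in concentration series; loss of signal versus acetonitrile baseline.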

Test [10] addresses human CYP19A1, CYP19A1 (gene 1588) (UniProt P11511). The test is described as follows: NVS_ADME_hCYP19A1: NovaScreen (NVS) CYP450-related Enzyme Activity (ADME) Assay for human CYP19A1 (AID 2283098; active means hit-call score of the fitted dose curve at least 0.9, where 1 is the maximum;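 on AC50: potency for inhibitors seen as loss of fluorescent enzyme signal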). The essentials: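 Recombinant enzyme in a cell-free format, read 0.5 h after dosing by fluorescence from a fluorogenic substrate. Loss of signal was fitted against acetonitrile as baseline. Primary screen in duplicate at 10 uM, actives then tested in concentration series.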

Test [11] deals with human CYP1A1, CYP1A1 (gene 1543) (UniProt P04798). The test is described as follows: NVS_ADME_hCYP1A1: NovaScreen (NVS) CYP450-related Enzyme Activity (ADME) Assay for human CYP1A1 (AID 2283100; active means hit-call score of the fitted dose curve at least 0.9, where 1 is the maximum). The method, boiled down:
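Compounds first went through duplicate single-concentration testing at 10 uM against purified CYP1A1. Those passing a threshold such as 30% inhibition entered singleton dose-response, highest concentration 20 uM. Signal was fluorescence measured after 1 hour.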

For test [12], the target named is human CYP1A2, CYP1A2 (gene 1544) (UniProt P05177). The test is described as follows: NVS_ADME_hCYP1A2: NovaScreen (NVS) CYP450-related Enzyme Activity (ADME) Assay for human CYP1A2 (AID 2283102; active means hit-call score of the fitted dose curve at least 0.9, where 1 is the maximum;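 further: potency for inhibition since loss of fluorescence marks reduced CYP1A2 activity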). The essentials: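 Compounds were tested at 10 uM in duplicate against recombinant CYP1A2 produced in insect cells. Enzyme activity was measured by fluorescence 0.5 h after dosing, with loss of signal versus acetonitrile control. Active compounds were re-tested in concentration series.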
Chain of human CYP1A2, CYP1A2 (gene 1544) (P05177 whole entry, looked up): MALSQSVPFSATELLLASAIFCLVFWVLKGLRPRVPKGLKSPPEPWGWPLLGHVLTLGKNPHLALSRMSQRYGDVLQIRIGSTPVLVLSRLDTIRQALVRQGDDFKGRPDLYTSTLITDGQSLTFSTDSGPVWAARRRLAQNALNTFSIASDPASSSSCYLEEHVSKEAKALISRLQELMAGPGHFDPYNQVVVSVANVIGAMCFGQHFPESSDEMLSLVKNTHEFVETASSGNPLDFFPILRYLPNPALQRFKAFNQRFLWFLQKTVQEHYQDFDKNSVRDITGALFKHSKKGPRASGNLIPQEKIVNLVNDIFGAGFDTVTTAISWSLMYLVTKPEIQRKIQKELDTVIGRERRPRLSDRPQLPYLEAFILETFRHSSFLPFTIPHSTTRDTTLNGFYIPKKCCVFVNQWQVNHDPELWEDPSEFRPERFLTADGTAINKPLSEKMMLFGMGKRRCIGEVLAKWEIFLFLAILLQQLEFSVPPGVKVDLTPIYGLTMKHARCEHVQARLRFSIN

The target in test [13] is human CYP2C8, CYP2C8 (gene 1558) (UniProt P10632). The experiment in a line: NVS_ADME_hCYP2C8: NovaScreen (NVS) CYP450-related Enzyme Activity (ADME) Assay for human CYP2C8 (AID 2283104). The essentials: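 Recombinant human CYP2C8 with fluorogenic substrate, 0.5 h, fluorescence intensity; signal loss fitted versus acetonitrile. Screened in duplicate at 10 uM, then actives run in concentration-response up to 20 uM.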
Chain of human CYP2C8, CYP2C8 (gene 1558) (P10632 whole entry, looked up): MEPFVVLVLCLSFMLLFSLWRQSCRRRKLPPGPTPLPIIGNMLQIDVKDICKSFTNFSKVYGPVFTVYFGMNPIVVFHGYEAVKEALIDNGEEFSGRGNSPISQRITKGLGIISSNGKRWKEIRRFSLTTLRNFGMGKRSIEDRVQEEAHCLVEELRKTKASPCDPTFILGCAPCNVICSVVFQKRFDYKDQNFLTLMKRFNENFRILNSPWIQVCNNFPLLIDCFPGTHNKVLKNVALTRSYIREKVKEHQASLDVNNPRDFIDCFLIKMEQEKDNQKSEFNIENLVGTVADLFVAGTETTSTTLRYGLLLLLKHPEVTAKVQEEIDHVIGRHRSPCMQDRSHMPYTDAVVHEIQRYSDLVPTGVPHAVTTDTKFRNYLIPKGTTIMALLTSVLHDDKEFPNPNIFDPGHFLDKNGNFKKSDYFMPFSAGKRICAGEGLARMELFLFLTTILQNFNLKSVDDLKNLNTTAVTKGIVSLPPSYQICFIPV

The target in test [14] is Cytochrome P450 2C18 (Homo sapiens) (UniProt P33260). The test is described as follows: NVS_ADME_hCYP2C18: NovaScreen (NVS) CYP450-related Enzyme Activity (ADME) Assay for human CYP2C18 (AID 2283103). The essentials: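 Cell-free recombinant human CYP2C18 with fluorogenic substrate; fluorescence intensity read 0.5 h after dosing. Single-point screen at 10 uM in duplicate, then concentration-response up to 20 uM; loss of signal fitted against acetonitrile baseline.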
Chain of Cytochrome P450 2C18 (Homo sapiens) (P33260 whole entry, looked up): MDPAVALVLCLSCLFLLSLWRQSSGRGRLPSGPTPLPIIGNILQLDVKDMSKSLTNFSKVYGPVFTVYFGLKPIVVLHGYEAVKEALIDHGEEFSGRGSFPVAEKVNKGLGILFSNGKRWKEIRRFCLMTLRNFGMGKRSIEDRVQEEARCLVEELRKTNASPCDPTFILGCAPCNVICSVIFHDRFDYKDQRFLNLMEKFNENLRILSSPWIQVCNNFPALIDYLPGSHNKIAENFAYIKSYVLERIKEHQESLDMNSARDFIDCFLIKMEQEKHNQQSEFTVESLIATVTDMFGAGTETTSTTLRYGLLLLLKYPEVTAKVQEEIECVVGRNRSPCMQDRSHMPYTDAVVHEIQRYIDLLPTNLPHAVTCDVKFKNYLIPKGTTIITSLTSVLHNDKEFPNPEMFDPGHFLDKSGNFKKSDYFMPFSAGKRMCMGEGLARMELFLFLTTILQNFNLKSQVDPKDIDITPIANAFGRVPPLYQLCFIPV

In test [15] the target is Cytochrome P450 3A4 (Homo sapiens) (UniProt P08684). The experiment in a line: NVS_ADME_hCYP3A4: NovaScreen (NVS) CYP450-related Enzyme Activity (ADME) Assay for human CYP3A4 (AID 2283110; active means hit-call score of the fitted dose curve at least 0.9, where 1 is the maximum). The method, boiled down: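 Cell-free recombinant enzyme expressed in insect cells; fluorescent substrate turnover read after 0.33 h, acetonitrile as negative control. Primary screen in duplicate at 10 uM, actives then tested in concentration series.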
Chain of Cytochrome P450 3A4 (Homo sapiens) (P08684 whole entry, looked up): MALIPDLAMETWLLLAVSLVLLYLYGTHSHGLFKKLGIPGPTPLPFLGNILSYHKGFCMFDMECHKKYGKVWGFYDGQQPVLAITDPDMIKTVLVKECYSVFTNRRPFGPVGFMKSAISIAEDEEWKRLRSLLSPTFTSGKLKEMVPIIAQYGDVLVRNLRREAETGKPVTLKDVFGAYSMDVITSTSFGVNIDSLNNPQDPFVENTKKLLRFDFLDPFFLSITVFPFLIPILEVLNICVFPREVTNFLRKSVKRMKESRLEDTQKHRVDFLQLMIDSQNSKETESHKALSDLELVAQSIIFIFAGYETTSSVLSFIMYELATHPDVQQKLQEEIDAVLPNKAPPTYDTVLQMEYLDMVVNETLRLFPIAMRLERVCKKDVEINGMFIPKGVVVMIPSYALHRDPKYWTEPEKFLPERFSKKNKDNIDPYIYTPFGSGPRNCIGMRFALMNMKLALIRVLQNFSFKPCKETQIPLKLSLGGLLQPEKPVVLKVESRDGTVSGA

The target of test [16] is human CYP4F12, CYP4F12 (gene 66002) (UniProt Q9HCS2). The test is described as follows: NVS_ADME_hCYP4F12: NovaScreen (NVS) CYP450-related Enzyme Activity (ADME) Assay for human CYP4F12 (AID 2283111; active means hit-call score of the fitted dose curve at least 0.9, where 1 is the maximum). The method, boiled down:
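Cell-free fluorescence assay of recombinant human CYP4F12 activity on a specific substrate, read 0.5 h after dosing. Primary screen in duplicate at 10 uM, then concentration series for actives; loss of signal fitted against acetonitrile negative control.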

Values joined by “and” are separate entries in the source; they are usually repeats but may differ in a detail not shown here. Equal entries are not always repeated. Results filed as inconclusive are left out. The source holds several records for some structures; these can differ, active in one and inactive in another. Active and inactive are the calls of the source. How the source made its calls, unless noted: active means hit-call score of the fitted dose curve at least 0.9, where 1 is the maximum; inactive means score below 0.9.

What is called AC50 is the concentration at which the activity in the assay is half-maximal.

Chain of human CYP2C9, CYP2C9 (gene 1559) (P11712 whole entry, looked up): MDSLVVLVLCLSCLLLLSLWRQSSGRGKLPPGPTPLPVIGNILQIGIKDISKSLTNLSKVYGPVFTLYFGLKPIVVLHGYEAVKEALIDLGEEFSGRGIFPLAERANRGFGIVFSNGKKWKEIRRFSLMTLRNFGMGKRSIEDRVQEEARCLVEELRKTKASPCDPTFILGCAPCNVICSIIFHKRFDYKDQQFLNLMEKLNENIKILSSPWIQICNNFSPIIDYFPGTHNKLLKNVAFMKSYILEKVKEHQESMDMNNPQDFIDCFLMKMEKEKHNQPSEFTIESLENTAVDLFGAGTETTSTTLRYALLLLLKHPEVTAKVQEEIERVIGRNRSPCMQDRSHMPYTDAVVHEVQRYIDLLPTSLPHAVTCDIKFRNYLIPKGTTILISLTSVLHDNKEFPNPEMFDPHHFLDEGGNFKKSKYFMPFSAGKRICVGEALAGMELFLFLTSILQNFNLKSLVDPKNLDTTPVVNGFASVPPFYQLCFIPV
Chain of human CYP19A1, CYP19A1 (gene 1588) (P11511 whole entry, looked up): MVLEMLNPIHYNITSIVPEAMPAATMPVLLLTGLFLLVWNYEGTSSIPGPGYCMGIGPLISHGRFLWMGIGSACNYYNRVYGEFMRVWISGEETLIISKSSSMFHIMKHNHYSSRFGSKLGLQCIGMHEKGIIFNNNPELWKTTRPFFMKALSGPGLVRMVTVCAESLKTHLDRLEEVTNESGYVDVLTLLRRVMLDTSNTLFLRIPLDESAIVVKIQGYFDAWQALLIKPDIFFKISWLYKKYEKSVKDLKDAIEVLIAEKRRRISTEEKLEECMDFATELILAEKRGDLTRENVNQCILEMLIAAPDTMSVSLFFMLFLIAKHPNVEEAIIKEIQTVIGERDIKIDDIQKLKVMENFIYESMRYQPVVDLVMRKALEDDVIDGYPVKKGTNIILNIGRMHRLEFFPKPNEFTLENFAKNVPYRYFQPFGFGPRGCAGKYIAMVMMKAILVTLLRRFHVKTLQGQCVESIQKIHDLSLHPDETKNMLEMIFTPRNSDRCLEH
Chain of E-selectin (Homo sapiens) (P16581 whole entry, looked up): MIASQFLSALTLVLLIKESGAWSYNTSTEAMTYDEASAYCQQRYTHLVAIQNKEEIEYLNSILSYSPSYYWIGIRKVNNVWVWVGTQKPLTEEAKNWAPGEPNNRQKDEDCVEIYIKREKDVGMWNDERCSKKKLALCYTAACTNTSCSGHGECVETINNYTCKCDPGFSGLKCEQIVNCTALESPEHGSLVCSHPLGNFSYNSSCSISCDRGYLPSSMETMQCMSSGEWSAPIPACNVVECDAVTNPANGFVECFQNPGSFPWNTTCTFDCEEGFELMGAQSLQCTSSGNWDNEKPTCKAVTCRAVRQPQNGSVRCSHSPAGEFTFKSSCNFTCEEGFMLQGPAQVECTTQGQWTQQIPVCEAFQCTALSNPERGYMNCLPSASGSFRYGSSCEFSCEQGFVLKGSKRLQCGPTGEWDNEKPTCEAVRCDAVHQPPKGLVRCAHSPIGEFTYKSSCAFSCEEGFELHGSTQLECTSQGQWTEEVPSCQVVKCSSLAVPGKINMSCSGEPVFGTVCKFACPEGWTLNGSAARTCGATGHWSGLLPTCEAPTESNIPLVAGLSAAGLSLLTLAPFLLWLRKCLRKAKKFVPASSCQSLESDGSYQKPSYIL
Chain of human CYP2D6, CYP2D6 (gene 1565) (P10635 whole entry, looked up): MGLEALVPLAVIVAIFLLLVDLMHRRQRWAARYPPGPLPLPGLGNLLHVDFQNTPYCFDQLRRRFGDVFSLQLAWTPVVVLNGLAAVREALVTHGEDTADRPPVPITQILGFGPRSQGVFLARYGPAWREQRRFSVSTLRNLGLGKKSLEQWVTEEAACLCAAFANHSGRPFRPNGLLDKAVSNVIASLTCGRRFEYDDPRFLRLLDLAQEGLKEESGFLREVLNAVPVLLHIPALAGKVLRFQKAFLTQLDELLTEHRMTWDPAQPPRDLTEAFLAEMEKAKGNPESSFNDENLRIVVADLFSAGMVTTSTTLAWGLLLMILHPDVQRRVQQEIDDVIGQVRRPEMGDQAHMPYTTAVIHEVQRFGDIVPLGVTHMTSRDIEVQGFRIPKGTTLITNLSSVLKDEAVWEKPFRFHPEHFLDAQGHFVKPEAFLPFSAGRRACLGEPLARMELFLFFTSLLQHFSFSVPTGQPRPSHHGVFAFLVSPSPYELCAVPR
Chain of human CYP1A1, CYP1A1 (gene 1543) (P04798 whole entry, looked up): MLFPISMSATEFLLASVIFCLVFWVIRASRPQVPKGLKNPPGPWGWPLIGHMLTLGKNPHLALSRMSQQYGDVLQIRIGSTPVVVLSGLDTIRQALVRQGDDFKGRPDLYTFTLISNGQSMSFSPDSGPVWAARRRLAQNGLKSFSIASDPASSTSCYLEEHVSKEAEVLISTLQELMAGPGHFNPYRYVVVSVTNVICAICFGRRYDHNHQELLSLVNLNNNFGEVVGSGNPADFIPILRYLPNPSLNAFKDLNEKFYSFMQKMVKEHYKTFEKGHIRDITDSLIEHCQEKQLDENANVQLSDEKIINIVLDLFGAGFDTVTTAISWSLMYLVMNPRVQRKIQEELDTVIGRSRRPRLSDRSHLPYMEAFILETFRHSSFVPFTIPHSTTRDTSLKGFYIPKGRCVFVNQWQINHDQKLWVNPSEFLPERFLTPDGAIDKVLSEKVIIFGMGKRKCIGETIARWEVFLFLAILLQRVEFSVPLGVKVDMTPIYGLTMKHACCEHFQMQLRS

With `CCON=C(CC)C1=C(O)CC(c2c(C)cc(C)cc2C)CC1=O` (stereo not given), the outcome in [1], in test [2], in test [3], in test [4], in test [5] and in [6] was inactive. The half-maximal activity concentration (AC50) in [7] is 3.37 µM (active).
For the molecule `N#Cc1cc(Br)c(O)c(Br)c1`, the result in test [1], in test [2], in test [3] and in [8] was inactive. Further, the concentration at half-maximal activity (AC50) is 14.4 µM (active) in test [4], 30.5 µM (active) in [5] and 33.4 µM (active) in [6].
For the molecule `COc1nc(C)nc(NC(=O)NS(=O)(=O)c2ccccc2CCC(F)(F)F)n1`, the result in test [1], in test [2], in [3], in test [4], in [5] and in [6] was inactive. Also, in [9], the molecule was called inactive.
In the case of `CCNc1nc(Cl)nc(NC(C)C)n1`, the result in test [1], in [3], in test [4], in [5], in [6] and in test [10] was inactive. Moreover, the result in test [11] was inactive. Besides, the AC50 in [2] was 13.9 µM (active); in test [12], 14.8 µM (active) and 9.2 µM (active); in [7], 10 µM (active).
For `CCc1nn(C)c(C(=O)NCc2ccc(C(C)(C)C)cc2)c1Cl`, the AC50 in test [1] was 20 µM (active); in [2] it was 3.97 µM (active); in test [3], 34.7 µM (active); in test [4], 34.8 µM (active); in test [5], 5.02 µM (active); in test [6], 20 µM (active). The molecule was classed as inactive in test [13].
As for `CC(C)Oc1cc(-n2nc(C(C)(C)C)oc2=O)c(Cl)cc1Cl`, the concentration at half-maximal activity (AC50) in test [1] is 29.9 µM (active); in [2] it was 30.3 µM (active); in test [3], 31.9 µM (active); in test [4], 34.4 µM (active); in test [5], 31.2 µM (active); in test [6] it was 31.3 µM (active). In addition, the AC50 in [12] is 6.42 µM (active). In addition, the call in test [7] was inactive.
Turning to `COc1ccc(C(c2ccc(OC)cc2)C(Cl)(Cl)Cl)cc1`, the concentration at half-maximal activity (AC50) in [1] was 27.1 µM (active); in test [2] it was 14.4 µM (active); in [3] it was 30.7 µM (active); in test [4] it was 31.5 µM (active); in test [5], 11.9 µM (active); in [6], 12 µM (active). Moreover, the half-maximal activity concentration (AC50) in test [10] was 3.76 µM (active); in test [14] it was 4.6 µM (active); in test [9], 10 µM (active); in test [7], 7 µM (active). The call in test [10], in [13], in test [15] and in [16] was inactive.
